Assay results reported in PubChem BioAssay (NCI).
“And” between values parts separate entries of the source, which are not always exact repeats. Equal entries are not always repeated. About 83,000 compounds went through this panel and 20% of them were active in at least one assay; those are over-represented in the sample as a whole.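 For each line, cells grew in 96-well plates with the test compound present at a single concentration for 48 hours.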 The source made the active and inactive calls. How the source made its calls: active means growth percent below 10; inactive means the rest.

Legend:
Experiment in all cases: NCI-60 one-dose screen, 48 h (100 = growth as untreated, 0 = no growth, -100 = all killed)
Details in all cases: 10 µM unless noted
[1] = test system: SK-MEL-2 melanoma
[2] = test system: EKVX NSCLC
[3] = test system: SN12C renal
[4] = test system: UO-31 renal
[5] = test system: TK-10 renal
[6] = test system: ACHN renal
[7] = test system: CAKI-1 renal
[8] = test system: A498 renal
[9] = test system: CCRF-CEM leukemia
[10] = test system: MOLT-4 leukemia

Measured: growth

Fc1ccc(N2CC(Cn3c(C(F)(F)F)cc4c(Cl)ncnc43)C2)c(F)c1
inactive: [2] 72.4% | [5] 104% | [6] 41.8% | [7] 71.7% | [8] 130%
active: [1] -78.1% | [3] -29.1% | [4] -92% | [9] -38.5% | [10] -61.3%

CC1=C(C(=O)Nc2ccccc2)C(c2cccc(Cl)c2Cl)n2c(nc3ccccc32)N1 (stereo not given)
inactive: [1] 75.2% | [2] 46.3% | [3] 53.4% | [4] 33.7% | [5] 57.8% | [6] 42.5% | [7] 36.4% | [8] 35% | [9] 29.8%
active: [10] 7.7%

CC1(C)CC(=O)C2=C(C1)OC(N)=C(c1nc3ccccc3[nH]1)C2c1ccc(Cl)cc1 (stereo not given)
inactive: [1] 43.5% and 112% | [2] 57% and 100% | [3] 79.7% and 105% | [4] 71.2% and 86.4% | [5] 71.7% and 106% | [6] 62.4% and 106% | [7] 63.9% and 103% | [8] 66.9% and 149% | [9] 31.8% and 102% | [10] 17.6% and 103%

N#CC1=C(c2ccco2)Nc2c(c(-c3ccccc3)nn2-c2ccccc2)C12C(=O)Nc1ccc(Cl)cc12 (stereo not given)
inactive: [1] 80.2% | [2] 24.2% | [4] 43.1% | [7] 33% | [8] 135% | [9] 25% | [10] 34.8%
active: [3] -44.4% | [5] -15.4% | [6] 8.94%

O=C(NNC(=S)NCCc1ccccc1)c1ccc(OCc2nc3ccc(Cl)cc3[nH]2)cc1
inactive: [1] 71.6% | [2] 66.1% | [3] 73.1% | [4] 54.1% | [5] 83.8% | [6] 81.1% | [7] 79.9% | [8] 166% | [9] 58.9% | [10] 39.7%

CN1C(=O)/C(=C/c2ccco2)S/C1=N/c1nccs1
inactive: [1] 108% | [2] 91.8% | [3] 100% | [4] 80.9% | [5] 130% | [6] 100% | [7] 91.7% | [8] 107% | [9] 96.8% | [10] 107%

O=C(NNC(=O)c1ccc(OCc2nc3ccc(Cl)cc3[nH]2)cc1)Nc1ccc(Cl)c(C(F)(F)F)c1
inactive: [1] 109% | [2] 69.6% | [3] 64.9% | [4] 82.8% | [5] 116% | [6] 75.3% | [7] 81% | [8] 154% | [9] 48.9% | [10] 60.6%

Cc1nn(-c2ccccc2)c2nc(C)n(CC(=O)N/N=C/c3ccccc3O)c(=O)c12
inactive: [1] 38.1% | [2] 13% | [3] 30% | [4] 13.2% | [5] 32.8% | [6] 14.6% | [7] 22.6% | [8] 97% | [9] 25.7% | [10] 22.8%

COc1ccc(Nc2nnc(-c3c[nH]c4ccccc34)o2)cc1
active: [9] 7.79%
inactive: [1] 92% | [2] 68% | [3] 58.6% | [4] 62.6% | [5] 135% | [6] 89.6% | [7] 72.9% | [8] 130% | [10] 40.3%

Clc1ccc(-c2nc3c4c(-c5ccccc5)c(-c5ccccc5)n(Cc5ccccc5)c4ncn3n2)cc1
inactive: [5] 24.1%
active: [1] -10.4% | [2] 2.2% | [3] 0.356% | [4] 1.71% | [6] -4.9% | [7] -20.1% | [8] -17.4% | [9] -2.09% | [10] -5.99%

C[C@@H]1[C@H]2C[C@@H](C[C@H]1NCc1nc3ccccc3n1C1CCCCCC1)C2(C)C
inactive: [1] 70.6% | [2] 68.3% | [3] 39.8% | [4] 44.4% | [5] 90.8% | [6] 59.5% | [7] 55.5% | [8] 88.9% | [9] 58% | [10] 33.6%

CCOC(=O)c1ccc(NC(=S)NC(=O)c2cccc(NC(=O)c3ccc(C)cc3)c2)cc1
inactive: [1] 88.9% | [2] 74.7% | [3] 31% | [4] 63.9% | [5] 89.2% | [6] 75.5% | [7] 76.8% | [8] 105% | [9] 78.3% | [10] 70.4%

Cc1ccc(C(=O)Nc2cc(-n3cnc(F)c3)cc(C(F)(F)F)c2)cc1C#Cc1cnc2cccnn12
inactive: [1] 40.7% | [2] 74.2% | [3] 45.6% | [4] 39.9% | [5] 83.2% | [6] 59.4% | [7] 63.1% | [8] 103% | [9] 29% | [10] 44.7%

CC(=O)Nc1ccc(S(=O)(=O)Nc2ccc(-c3ccc4c(c3)NC(=O)/C4=C\c3ccc[nH]3)cc2)cc1
inactive: [1] 93.8% | [2] 55.6% | [3] 100% | [4] 73.1% | [5] 69.3% | [6] 75.5% | [7] 76.7% | [8] 139% | [9] 80.2% | [10] 71.6%

CS(=O)(=O)Nc1cncc(-c2ccc3ncnc(NCc4ccccc4)c3c2)c1
inactive: [2] 55.2% | [3] 34.8% | [4] 52.7% | [5] 63% | [6] 77.5% | [7] 60.7% | [8] 63.8% | [9] 17%
active: [1] -8.92% | [10] -26%

CCCCCCCCc1cccc(CC(=O)Nc2ccc(C)cc2C(=O)O)c1
inactive: [1] 86.3% [25 µM] | [2] 66.5% [25 µM] | [3] 51% [25 µM] | [4] 53.8% [25 µM] | [5] 63.1% [25 µM] | [6] 46.7% [25 µM] | [7] 36.1% [25 µM] | [8] 123% [25 µM] | [9] 26.7% [25 µM] | [10] 17.9% [25 µM]

O=C(COc1ccc(/C=C2/C(=O)Nc3ccc(Cl)cc32)cc1)Nc1ccc(Br)cc1
active: [2] -27.8% | [3] -80.6% | [4] -73.7% | [5] -65.4% | [6] -82.9% | [7] -73% | [8] -51% | [9] -23.9% | [10] -46.5%
inactive: [1] 16.3%

N#Cc1c(-c2ccc(F)cc2)nc(SCc2ccccc2)nc1N1CCNCC1
active: [1] -82.9% | [2] -98.3% | [3] -93.5% | [4] -82.7% | [5] -88.3% | [6] -99% | [7] -95.3% | [8] -13.8% | [9] -3.47% | [10] -0.64%

COc1ccc2oc(=O)c(-c3csc(N/N=C(\C)c4cc(OC)c(OC)c(OC)c4)n3)cc2c1
inactive: [1] 99.7% | [2] 94.7% | [3] 80.5% | [4] 90.8% | [5] 94.2% | [6] 78.7% | [7] 97.8% | [8] 145% | [9] 81.3% | [10] 81%

Nc1cccc(-n2c(COc3ccc(I)cc3)nc3ccccc32)c1
inactive: [1] 82.5% and 105% | [2] 70.4% and 102% | [3] 90.2% and 103% | [4] 43.6% and 81.3% | [5] 112% and 98.6% | [6] 81.9% and 103% | [7] 56.8% and 97.2% | [8] 112% and 132% | [9] 82.8% and 99.3% | [10] 71.5% and 99.8%

COc1ccc(N=Nc2c(N)nn3c(-c4cc5ccccc5oc4=O)ccnc23)cc1
active: [6] 3.84%
inactive: [1] 39.3% | [2] 44.1% | [3] 24.1% | [4] 40.7% | [5] 77.7% | [7] 53.8% | [8] 138% | [9] 96.3% | [10] 104%

C=CC[n+]1cccc2c3ccccc3ccc21
inactive: [1] 63.3% | [2] 23.7% | [4] 56.5% | [5] 67.1% | [6] 88% | [7] 60.6% | [8] 48.6% | [9] 47.3% | [10] 47.9%
active: [3] 8.67%

O=C(N/N=C/c1ccc(-c2cccc([N+](=O)[O-])c2)s1)c1[nH]c2ccc(Br)cc2c1-c1ccccc1
inactive: [1] 84.4% | [2] 94.7% | [3] 91.4% | [4] 82.1% | [5] 101% | [6] 87.3% | [7] 90.4% | [8] 132% | [9] 91% | [10] 69.3%

COc1cc(/C=C/C(=O)c2cnn(-c3cc(=O)[nH]c4ccccc34)c2C)cc(OC)c1OC
active: [2] 4.03% | [3] -1.59% | [9] -18.6% | [10] -12.8%
inactive: [1] 52% | [4] 25.6% | [5] 27.7% | [6] 20.3% | [7] 19.1% | [8] 96.1%

ClC(Cn1ncc2c(Nc3cccc(Br)c3)nc(SCCN3CCOCC3)nc21)c1ccc(Br)cc1 (stereo not given)
inactive: [2] 16.5% | [3] 26.2% | [5] 40.9% | [8] 31.7%
active: [1] -11.9% | [4] -65.7% | [6] 7.98% | [7] -28% | [9] -6.03% | [10] -34.3%
